Source: PubChem BioAssay AID1159580 (chemical genetic matrix, 2015)
“And” between values parts separate entries of the source, which are not always exact repeats. Equal values may be shown once. Among all 5,500 compounds or so, about 2,000 (36%) were called active. Another 18% or so got no clear call; they are omitted. Rule as the data show it: active = normalized growth mostly below about 0.91 (no sharp cut-off); inconclusive = no clear call, values can overlap the other calls; inactive = mostly above about 0.92. The list shows a part of the results.

Assay: chemical genetic growth profiling, strain panel (AID 1159580);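 also: tested at 20 µM; growth read once vehicle control cultures reached saturation at 30 °C; 1 = growth at the plate median or of vehicle wells; lower values mean less growth of the strain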
Conditions: S. cerevisiae deletion strains, growth OD

Measured: normalized growth

O=C(O)c1cc(=O)c(O)c2c(O)c(O)ccc2c1
inactive: locus YAL013W, strain DEP1, hits give low values 1 | locus YAL021C, strain ccr4, hits give low values 1.02 | locus YAL026C, strain drs2, hits give low values 0.993 | locus YAL030W, strain snc1, hits give low values 1 | locus YBL061C, strain skt5, hits give low values 0.998 | locus YBR009C, strain hhf1, hits give low values 0.989 | locus YBR021W, strain FUR4, hits give low values 0.991 | locus YBR023C, strain chs3, hits give low values 1 | locus YBR171W, strain sec66, hits give low values 0.985 | locus YBR229C, strain ROT2, hits give low values 1.01 | locus YBR231C, strain swc5, hits give low values 0.988 | locus YBR279W, strain paf1, hits give low values 0.993 | locus YCL011C, strain gbp2, hits give low values 0.996 | locus YCL016C, strain dcc1, hits give low values 1 | locus YCL029C, strain bik1, hits give low values 1.02 | locus YCL061C, strain MRC1, hits give low values 0.993 | locus YCL069W, strain vba3, hits give low values 0.998 | locus YCR088W, strain abp1, hits give low values 0.99 | locus YDL005C, strain med2, hits give low values 0.997 | locus YDL035C, strain GPR1, hits give low values 1 | locus YDL040C, strain nat1, hits give low values 1.01 | locus YDL074C, strain BRE1, hits give low values 0.995 | locus YDL101C, strain DUN1, hits give low values 1.01 | locus YDL134C, strain PPH21, hits give low values 1 | locus YDL185W, strain tfp1, hits give low values 0.998 | locus YDL192W, strain arf1, hits give low values 1.01 | locus YDR001C, strain nth1, hits give low values 0.997 | locus YDR069C, strain doa4, hits give low values 0.974 | locus YDR101C, strain arx1, hits give low values 1.02 | locus YDR137W, strain rgp1, hits give low values 0.907 | locus YDR150W, strain NUM1, hits give low values 1 | locus YDR159W, strain sac3, hits give low values 0.969 | locus YDR162C, strain NBP2, hits give low values 0.979 | locus YDR195W, strain ref2 0.957 | locus YDR297W, strain sur2, hits give low values 0.997 | locus YDR318W, strain mcm21, hits give low values 1.05 | locus YDR334W, strain swr1, hits give low values 0.984 | locus YDR335W, strain msn5, hits give low values 0.996 | locus YDR388W, hits give low values 1.03 | locus YDR392W, strain spt3, hits give low values 0.997 | locus YDR502C, strain sam2, hits give low values 1.02 | locus YEL003W, strain gim4, hits give low values 0.999 | locus YEL037C, strain rad23, hits give low values 1 | locus YEL061C, strain CIN8 (second series), hits give low values 1 | locus YEL061C, strain CIN8, hits give low values 1 | locus YER015W, strain faa2, hits give low values 0.989 | locus YER016W, strain bim1, hits give low values 0.999 | locus YER110C, hits give low values 1.03 | locus YER111C, strain swi4, hits give low values 0.986 | locus YER155C, strain BEM2 (second series), hits give low values 1.01 | locus YER155C, strain BEM2, hits give low values 1.02 | locus YER167W, strain BCK2, hits give low values 1.03 | locus YFR010W, strain ubp6, hits give low values 0.986 | locus YGL078C, strain dbp3, hits give low values 1.01 | locus YGL086W, strain mad1, hits give low values 1.02 | locus YGL167C, strain pmr1, hits give low values 1 | locus YGL173C, strain kem1, hits give low values 1 | locus YGL227W, strain vid30, hits give low values 0.979 | locus YGL240W, strain doc1, hits give low values 0.994 | locus YGL248W, strain PDE1, hits give low values 1 | locus YGL253W, strain hxk2, hits give low values 0.999 | locus YGR078C, strain PAC10, hits give low values 0.969 | locus YGR135W, strain pre9, hits give low values 0.993 | locus YGR229C, strain SMI1, hits give low values 0.977 | locus YGR252W, strain gcn5, hits give low values 1.03 | locus YHR013C, strain ard1, hits give low values 0.975 | locus YHR027C, strain rpn1, hits give low values 0.998 | locus YHR030C, strain SLT2, hits give low values 1.01 and 0.987 | locus YHR079C, strain IRE1 (second series), hits give low values 1.02 | locus YHR079C, strain IRE1, hits give low values 0.99 | locus YHR094C, strain hxt1, hits give low values 1.02 | locus YHR129C, strain ARP1, hits give low values 1.01 | locus YHR142W, strain chs7, hits give low values 1.02 | locus YHR200W, strain rpn10, hits give low values 1.03 | locus YIL066C, strain RNR3, hits give low values 1.03 | locus YIL073C, strain SPO22, hits give low values 1.14 | locus YIL125W, strain kgd1, hits give low values 1.01 | locus YIR030C, strain dcg1, hits give low values 1.03 | locus YJL092W, strain hpr5, hits give low values 0.998 | locus YJL095W, strain BCK1 (second series), hits give low values 1 | locus YJL095W, strain BCK1, hits give low values 0.999 and 0.991 | locus YJL115W, strain asf1, hits give low values 0.99 | locus YJL129C, strain trk1, hits give low values 1.04 | locus YJL134W, strain LCB3, hits give low values 1 | locus YJL154C, strain vps35, hits give low values 1 | locus YJL164C, strain tpk1, hits give low values 0.985 | locus YJL166W, strain qcr8, hits give low values 1 | locus YJL168C, strain set2, hits give low values 1.01 | locus YJL187C, strain SWE1 (second series), hits give low values 0.994 | locus YJL187C, strain SWE1, hits give low values 0.995 | locus YJR043C, strain POL32, hits give low values 1.04 | locus YJR066W, strain TOR1, hits give low values 0.892
